Shown is part of a subset that was picked to be rich in hits.
Pf Dd2 inh = inhibitors of Plasmodium falciparum Dd2 growth; P. falciparum Dd2 growth, SYBR Green, 72 h; Potency, µM (doses to about 28.9 µM), for the others: at the highest dose activity, negative = inhibition, most hits filed as inhibitors; 120,000 compounds, 4.3% hits; AID 1347417; active = well fitted inhibition curve with a large enough effect;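 also: plate controls were DMSO vehicle for no effect and reference drug for full effect; nearly all actives have a fitted effect of over 65% in size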
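Readout: SYBR Green fluorescence, 485 nm excitation, 535 nm emission, after ~16 h lysis at 37C. Before that, Dd2-infected red cells (2.5% hematocrit) grew 72 h with compound, 29 uM top final concentration.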
Active calls of the source: *; i = inactive; [ ] = dose if it differs, or a comment. Potency is read from the fitted curve at half-maximal effect.

SMILES	Pf Dd2 inh
Fc1ccc2c(c1)nc1n2[C@@H](CNCc2ccncc2F)COC1	5%[44.1 µM]
N[C@@H](CO)c1nc(C2CCOCC2)nn1-c1ccccc1F	3%
COc1ccc(-c2ccc3c(c2)C(=O)N2C[C@@H](NS(=O)(=O)c4ccc(F)cc4)C[C@H]2C(=O)N3)c(OC)c1	i
COc1ccc(OC)c([S+](=O)([O-])c2nnn3c2nc(N2CCOCC2)c2ccccc23)c1	-21%
CC1=C[C@@H](CN(C)CCc2ccccn2)[C@H](C(C)C)C[C@H]1Cc1nnc(-c2ccccc2)o1	2.2µM*
CCc1ccc(-c2nc3c(c(SCc4ccccc4F)n2)Cc2c(CO)cnc(C)c2O3)cc1	-10%
Cc1cccc(Cn2c(SCc3ccc(C(=O)NCCc4ccccc4)cc3)nc3ccncc32)c1	3.2µM*
COc1cccc(C(=O)N2CCN(c3cc(C(F)(F)F)ncn3)CC2)c1	-5%
O=C(c1cccnc1)N1CCCCC1c1noc(COc2ccc(F)cc2)n1 (stereo unspecified)	i
Cn1ccc(NC(=O)c2ccc3c(c2)NC(C)(COc2ccccc2)CO3)n1 (stereo unspecified)	i
N#Cc1cccnc1N1CCN(Cc2cn(-c3ccccc3)nn2)CC1	-1%
O=C(CCC1CCCC1)NC1CCN(c2cn[nH]c(=O)c2)CC1	1%
CCC(O)C1CCN(Cc2cnc(S(=O)(=O)CC)n2CCc2ccccc2)CC1 (stereo unspecified)	i
C[C@@H]1C(=O)O[C@H]2[C@H]1CC[C@@]1(C)Cc3sc(NC(=O)NC4CCCCC4)nc3[C@@H](C)[C@H]21	11µM*
COc1cccc(N2C(=O)NC(=NC3CCCC3)C23CCN(CC2CCCCC2)C3)c1 (stereo unspecified)	10µM*
Cc1cc(-c2nc3ncccc3o2)ccc1NC(=O)COc1ccccc1C	2%
CCn1cc(C(=O)N2CCN(c3ccccc3F)CC2)c(=O)c2cc(S(=O)(=O)N(C)C)ccc21	39%
O=C(O)c1cccc(-c2n[nH]c3c2CC(=O)N(CCOc2ccccc2)C3)c1	-12%[44.1 µM]
CN(Cc1ccc(-c2ccccc2)cc1)C(=O)c1ccccc1Cl	-18%
CC(=O)c1ccc(N2CCN(C(=O)CCCn3c(=O)[nH]c4ccsc4c3=O)CC2)cc1	i
O=C(CCc1ccccc1)N1CCC2(CC1)CC(O)CCO2 (stereo unspecified)	0%
COc1cccc(C(=O)N[C@@H]2CN(c3ccccn3)C[C@H]2CN(C)C)c1OC	-1%
CS(=O)(=O)N1CCC(OC2CCN(C(=O)Nc3ccccc3C(F)(F)F)CC2)CC1	-14%
CCOc1ccc(C(=O)c2cn(CC(=O)Nc3ccc4c(c3)OCCO4)c3ccc(OC)cc3c2=O)cc1	-22%
CCC(Sc1nc2c(sc3ccccc32)c(=O)n1CCc1ccc(OC)c(OC)c1)C(=O)N(CC)CC (stereo unspecified)	4µM*
SMILES	Pf Dd2 inh
COC[C@@H]1CN(C(=O)c2ccc(=O)[nH]c2)C[C@H]1c1ccncc1	36%
CC(C)Oc1ccc2ccccc2c1CN1C[C@H](O)C[C@H]1C(=O)O	-1%
COc1ccc(C(=O)N2CCC3(CC2)COc2ccccc2C(=O)N3)cc1	2.2µM*
COc1cccc(OCc2nc(C(=O)N(C)Cc3cnc4ccccn34)co2)c1	-3%
CCCCn1cc(S(=O)(=O)c2ccccc2)c(=O)c2cc(F)c(N3CCN(CCC)CC3)cc21	-10%
COc1nccnc1NC1CCN(C(=O)c2cccc(C)c2)CC1	40%[5.79 µM]
COc1ccc(OC)c(NC(=O)c2sc3nc4c(cc3c2N)CCCCCC4)c1	12%
COc1ccc(C[C@H](NC(=O)C2=C[C@@H](NC(=O)Nc3ccc(OC(F)(F)F)cc3)[C@@H](O)[C@H](O)C2)C(N)=O)cc1	14%
COc1ccc(CNC(=O)C2CCN(S(=O)(=O)c3cccc(-c4noc(C)n4)c3)CC2)cc1	i
COc1ccc(CCNC(=O)c2ccc3c(c2)N(Cc2cc(C)ccc2C)C(=O)c2ccccc2S3=O)cc1OC (stereo unspecified)	4.5µM*
O=C(CC1CCN(S(=O)(=O)c2ccccc2F)C1)NCc1ccccc1 (stereo unspecified)	i
COc1ccccc1N1CCC(N2CCN(CCCc3ccccc3)C(CCO)C2)CC1 (stereo unspecified)	10µM*
Cc1nn(C)c(C)c1CN(Cc1cnc(N2CCCCC2)nc1)C1CC1	-26%
COc1ccc(-c2cn3nc(N4CCCC(C(=O)Nc5cccc(Cl)c5C)C4)sc3n2)cc1 (stereo unspecified)	-11%
COc1ccc(-c2cnnn2-c2ccc(NC(=O)c3ccccc3OC)cc2)cc1	28%
CC1Oc2ccc(NC(=O)Cc3ccccc3)cc2CN(Cc2ccc(F)cc2)C1=O (stereo unspecified)	-10%
COCCOc1ccc2c(n1)CCN(C(=O)C1CCCC1)C2	i
Cc1ccc2c(c1)C(C[C@H]1CN(C(=O)CC(C)(C)C)CC[C@H]1CC(=O)O)=NCC2	-20%[44.1 µM]
CCOc1ccc(CN(C)C2CCOc3ccccc32)cc1 (stereo unspecified)	-10%[44.1 µM]
CC1=C(C(=O)OC2CCCCCC2)C(c2c(F)cccc2Cl)CC(=O)N1 (stereo unspecified)	-14%
